Rows were chosen to be rich in hits. Some 2.3% of all compounds tested hit in one or more screens of this group.
Kir21 block – blocks the mouse Kir2.1 inward-rectifier potassium channel. HEK293-Kir2.1, FluxOR thallium flux fluorescence; hits give low values. 310,000 compounds, 0.85% hits. P35561. B-score at 10 µM;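 active = fluorescence ratio B-score at or below minus 3 SD of library scores, with starting-brightness B-score within 2 SD, cut at about -4.2 in these data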;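 note: channel flux triggered by added potassium and thallium sulfate stimulus; B-score of peak minus minimum fluorescence over baseline after thallium stimulus; more negative B-score means stronger Kir2.1 block with less thallium influx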
M18AAP inhibitor – blocks P. falciparum M18 aspartyl aminopeptidase; 290,000 compounds, 1.2% hits; recombinant PfM18AAP, H-Glu-NHMec fluorogenic cleavage; inhibition, % at 7.35 µM;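 active = inhibition above the campaign mean inhibition over all tested compounds plus 3 SD, cut at about 28% in these data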;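 note: 0% = plate median of test compound wells and 100% = 2 mM ZnCl2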
Rce1 inh – inhibitors of yeast Ras-converting enzyme; yeast membranes, quenched prenylated peptide cleavage fluorescence; calls only; Q03530; 290,000 compounds, 0.27% hits; AID 2563;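 active = fall in fluorescence gain of 50% or more versus controls, with final raw signal at or below 3038400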;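 note: plate controls were neutral control wells for no effect and wells lacking membranes for full effect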
Target sequence (Q03530 whole entry, looked up): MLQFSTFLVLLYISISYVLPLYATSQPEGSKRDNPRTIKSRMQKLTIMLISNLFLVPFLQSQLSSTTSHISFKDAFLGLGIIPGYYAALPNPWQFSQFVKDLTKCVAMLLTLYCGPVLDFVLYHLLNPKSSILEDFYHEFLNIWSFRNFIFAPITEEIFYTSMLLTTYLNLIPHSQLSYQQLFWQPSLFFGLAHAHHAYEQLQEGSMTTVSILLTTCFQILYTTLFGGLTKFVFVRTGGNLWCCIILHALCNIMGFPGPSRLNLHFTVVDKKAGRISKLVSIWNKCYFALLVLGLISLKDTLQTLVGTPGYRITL
FID counter – fluorescent intercalator displacement, NS3 helicase counter-screen; AID 1845; inhibition, % at 7.9 µM; DNA fluorescent intercalator displacement, fluorescence; 290,000 compounds, 0.17% hits; in the data active = inhibition above about 37%;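 note: 0% = vehicle and 100% = reference compound; higher means more ethidium bromide displaced from hairpin DNA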
* = called active by the depositor; i = inactive; . = no result given; + = active, no number.

SMILES	Kir21 block	M18AAP inhibitor	Rce1 inh	FID counter
CCC(=O)c1ccccc1OCCN1CCN(CC)CC1	0.05	31.4*	i	13.0
O=C1COc2ccc(S(=O)(=O)N3CCN(c4ccccc4F)CC3)cc2N1	0.86	3.6	i	-39.3
O=S(=O)(NCc1ccc(Cl)cc1)c1cccc2cccnc12	-4.53*	-1.4	i	-13.3
OCCN1CCN(CCCN2c3ccccc3Sc3ccc(Cl)cc32)CC1	-5.59*	18.1	i	18.2
O=C(NNc1nc2cc3c(cc2s1)OCCO3)c1ccc(F)cc1	0.02	26.9	i	-8.9
CCNc1nc(C)c(CN(C(C)=O)c2ccccc2)nc1C#N	0	-12.6	+	-10.8
COc1ccc(NC(=O)c2cc(C)no2)cc1	1.22	-1.4	i	-6.9
CCSc1nc(=S)cc(C)[nH]1	0.57	28.1*	i	-17.6
Cc1cccc(CSC(Nc2ccc(F)cc2)=C(C#N)C#N)c1	-4.53*	-0.6	i	1.1
COc1ccc(OCC(=O)Nc2c(C(=O)N(CCN(C)C)Cc3ccco3)oc3ccccc23)cc1	-2.66	8.7	i	41.3*
O=C(CSc1nnnn1-c1ccc(C(=O)O)cc1)NC1CC1	0.98	3.1	i	3.3
CN1c2ccccc2C(C)(C)C12C=Nc1c(cc(N3CCOCC3)c3ccccc13)O2 (configuration not stated)	-0.07	19.9	i	-5.5
O=C(Nc1ccccc1OC(F)F)c1ccc(S(=O)(=O)N2CCOCC2)cc1	-0.47	-2.4	i	-8.3
O=C(NNC(=S)Nc1ccc(Br)cc1Cl)c1ccncc1	2.11	2.3	i	-6.7
O=C(N/N=C/c1ccc([N+](=O)[O-])cc1)c1[nH]ncc1Br	1.21	5.4	i	2.2
CN1/C(=C\C(=O)CSc2nnc(NCc3ccccc3)s2)C(C)(C)c2ccccc21	-9.66*	7.1	i	-11.0
CC1CCN(CCCNC(=O)c2ccc(CSCc3cccc(Cl)c3)o2)CC1	-6.65*	-8.1	i	16.1
COc1ccc(/C=N/NC(=O)c2ccncc2)cc1OC	-0.04	-11.9	i	-8.1
CCOc1cc(Br)ccc1S(=O)(=O)N1CCC(C(N)=O)CC1	3.49	1.0	i	-6.6
OC1(c2ccc(Br)cc2)CCN(Cc2cccc(Br)c2)CC1	-10.9*	-10.0	i	9.9
O=[N+]([O-])c1ccc(NNC(=S)Nc2ccc(F)cc2)cc1	1.82	28.7*	i	2.7
O=C1c2cccc(OCC(=O)N3N=C(c4cccs4)CC3c3ccc(F)cc3)c2CCN1Cc1cccnc1 (configuration not stated)	0.01	-14.0	+	-4.2
O=C(CNc1ccc2ccccc2c1)N/N=C/c1ccc(OC(=O)/C=C/c2ccco2)cc1	0.68	16.5	i	-10.1
C#CCOCCOCCOCCNc1nc(N2CCN(C(=O)[C@H](CCC(=O)O)n3cc(C(N)Cc4ccc(O)cc4)nn3)CC2)nc(N2CCN(C(=O)[C@H](CCCCN)n3cc(C(N)[C@H](C)CC)nn3)CC2)n1 (some centres not stated)	-0.26	.	i	.
Cc1ccc(S(=O)(=O)CCSc2n[nH]c(=O)n2-c2ccccc2)cc1	-0.21	5.2	i	-14.9
SMILES	Kir21 block	M18AAP inhibitor	Rce1 inh	FID counter
CCOC(=O)c1sc(=S)n(-c2ccc(C)cc2)c1N	0.31	29.4*	i	-1.1
C[C@@H]1O[C@@H](OC[C@H]2O[C@@H](Oc3c(-c4ccc(O)c(O)c4)oc4cc(O)cc(O)c4c3=O)[C@H](O)[C@@H](O)[C@@H]2O)[C@H](O)[C@H](O)[C@H]1O	0.06	63.7*	i	-3.1
COc1ccc(NC(=O)COC(=O)C2CCN(S(=O)(=O)c3ccccc3)CC2)cc1Cl	-0.01	.	i	.
Cc1cc(=O)oc2c3c(cc(OCC(=O)NC(Cc4ccc(Cl)cc4)C(=O)O)c12)OC(C)(C)CC3 (configuration not stated)	1.15	2.2	i	-4.8
O=C(CCc1ccc(O)cc1)c1c(O)cc(O)cc1O[C@@H]1O[C@H](CO)[C@@H](O)[C@H](O)[C@H]1O	0.73	5.6	i	0.3
COc1ccc(C)cc1S(=O)(=O)N1CCc2ccccc2C1	-4.26*	4.2	.	-22.0
COc1ccc(CN2CCN(CC(O)Cn3c4ccccc4c4ccccc43)CC2)cc1 (configuration not stated)	-4.42*	8.1	i	20.6
COc1ccccc1OCCCCCc1c(C)n[nH]c1C	-1.39	2.4	i	-18.3
COc1ccc2c(c1)C=Cc1ccccc1O2	0.8	.	i	.
Cc1cc(C)cc(CSCC(=O)NN=C2CCCCCC2)c1	-10.3*	8.9	i	-11.9
COc1ccc2no[n+]([O-])c2c1	-2.61	12.2	i	-8.2
O=C(CNC(=S)NC(=O)c1ccco1)c1ccccc1	0.15	28.8*	i	-2.9
CC(CN1CCOCC1)OC(=O)c1ccccc1 (configuration not stated)	-1.6	3.4	i	-1.0
O=C(CNc1cccc2ccccc12)N/N=C/c1ccc(OC(=O)/C=C/c2ccco2)cc1	-0.89	28.4*	i	-14.7
Oc1ccc(Nc2nc(NCC3CCCO3)c3ccccc3n2)cc1 (configuration not stated)	-7.75*	-17.1	i	9.4
O=C(Cc1ccccc1)NCC(=O)OC(c1ccccc1)c1ccccc1	-5.44*	3.3	i	-22.6
Cc1[nH]c2ccccc2c1CN1CCC(Cc2ccccc2)CC1	-1.26	-9.8	i	17.6
CCN(CC)CCn1c(=N)n(CC(O)COc2cccc(C)c2)c2ccccc21 (configuration not stated)	-7.93*	-6.2	i	32.8
CCC(=O)NNc1nc2c(F)cccc2s1	-0.89	31.2*	i	-0.3
COc1ccccc1N1CCN(C(=O)c2coc(=O)c(Br)c2)CC1	-0.75	-1.7	+	3.3
Cc1ccc(S(=O)(=O)N(CC2CO2)c2cccc([N+](=O)[O-])c2)cc1 (configuration not stated)	-4.94*	-11.3	i	-3.7
CCc1nc(C)cn1S(=O)(=O)c1cc(F)ccc1OC	-10.2	0.4	i	-1.6
OC(COc1c(F)cc(Br)cc1F)CN1CCc2ccccc2C1 (configuration not stated)	-6.98*	-4.9	i	11.7
Cc1ccc(NS(=O)(=O)c2ccccc2Cl)c2c1CC(C)(C)O2	-4.37*	-8.0	i	-20.4
CN1\C(=C/C=C/C=C/C=[N+](C)C)C(C)(C)c2ccccc21	-12.8*	7.7	i	-10.0
COc1ccc(C2=NN(C(=O)CSc3nc(=O)n4cc(C)ccc4n3)C(c3ccc(C)cc3)C2)cc1 (configuration not stated)	2.68	.	i	.
CCCOc1ccc(S(=O)(=O)NCCN2CCOCC2)c2ccccc12	-4.36*	-5.4	i	-2.8

Screening data as filed in PubChem BioAssay.
